About 930 (0.49%) of roughly 190,000 compounds were called active. Some of the results follow. Measured potencies and affinities stand elsewhere. A number with no mark means an inactive call.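 How the source made its calls: active means z-score of insulin promoter reporter brightness in nuclei below -3 at 5 µM, with at least 500 cells counted; inconclusive means wells with under 500 cells, flagged as toxic or sparse; inactive means the rest.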
experiment: insulin promoter down-regulators in MIN6 cells, imaging, high-content screening, mouse beta cells (AID 1628); details: MIN6 insulin promoter GFP reporter, at 5 µM, active compounds read low

Row | Compound | z-score
1 | CC1(C)Cc2c(C#N)c(SCC(=O)c3ccccc3)nc(N3CCOCC3)c2CS1 | -3.04 (active)
2 | CCN(CC)CC(O)COc1ccc2c(c1)c(C(C)=O)c(C)n2-c1ccccc1 (stereo not given) | -3.02 (active)
3 | CC(Sc1ccccc1)C(=O)NN=C1CCCCCC1 (stereo not given) | 8.07
4 | Brc1ccc2oc3c(N4CCOCC4)ncnc3c2c1 | -0.34
5 | CCOC(=O)c1c(NC(=O)c2nn(CC)cc2Br)c(C#N)cn1-c1ccccc1 | -3.62 (active)
6 | N#C/C(=C\c1ccc(N2CCCCC2)o1)C(=O)Nc1cccc(Br)c1 | 12.9
7 | COc1cc(N2CCCC2)c(OC)cc1/C=C(/C#N)c1cccc(Br)c1 | 15.4
8 | CC(C)(C)c1ccc(Cn2c(=N)n(CC(O)c3ccco3)c3ccccc32)cc1 (stereo not given) | -5.45 (active)
9 | CCOC(=O)CCNC(=O)CNC(=O)OCc1ccccc1 | -4.19 (active)
10 | CC(C)c1nc2oc3c(N4CCN(C)CC4)ncnc3c2c2c1CCC2 | -3.12 (active)
11 | CCCS(=O)(=O)N1CCC(C(=O)NCCC(C)C)CC1 | 3.11
12 | COc1cccc(-c2cc3nc4c(c(N5CCC6(CC5)OCCO6)n3n2)CCC4)c1 | -3.88 (active)
13 | COc1ccc(C2C3=C(CCCC3=O)Nc3ccc4ncccc4c32)cc1OC (stereo not given) | 2.27
14 | CC1c2nc3ccccc3n2C(CC(=O)NCCCN2CCOCC2)C(=O)N1Cc1ccccc1 (stereo not given) | 2.82
15 | COc1ccc2c(C(=O)CN(C)C3CCCCC3)c[nH]c2c1 | 4.45
16 | Nc1c(C(=O)O)sc2nc(-c3ccccc3)cc(-c3ccccc3)c12 | 4.64
17 | Cc1c2ccccc2nc2c(F)c(NC(C)C)c(F)c(F)c12 | 9.6
18 | CN(C)c1ccc(/C=C2\SC(=S)N(Nc3ncc(C(F)(F)F)cc3Cl)C2=O)cc1 | 4.86
19 | CCCCc1nnc(NC(=O)CSc2nc(O)c(Cc3ccccc3)c(=O)[nH]2)s1 | 2.27
20 | Cc1ccc(-c2csc(=Nc3cccnc3)n2CCCn2ccnc2)cc1C | -3.01 (active)

Row | Compound | z-score
21 | Cc1ccc2nc(C)c(C(=O)O)cc2c1 | 3.57
22 | CN(C)c1ccc(C(=O)c2ccc(N(C)C)c3ccccc23)cc1 | -5.22 (active)
23 | O=C(c1ccc2c(c1)OCO2)N1CCCC(c2ccccc2)C1 (stereo not given) | -3.99 (active)
24 | N#C/C(=C/c1ccc(N2CCCCC2)o1)C(=O)Nc1ccc(Cl)cc1 | 17.2
25 | CCN1CCN(C2=CC3=CC(=C(C#N)C#N)CCC3CC2)CC1 (stereo not given) | 16.6
26 | O=C(c1cccs1)c1no[n+]([O-])c1C(=O)c1cccs1 | 3.78
27 | O=c1c2nnn(Cc3ccccc3)c2ncn1C/C=C/c1ccccc1 | -5.83 (active)
28 | COc1ccc2c(C)cc(SCC(=O)N(C)C3CCS(=O)(=O)C3)nc2c1 (stereo not given) | 4.13
29 | CSc1nc(-c2ccco2)nn1C(=O)c1ccco1 | -6.58 (active)
30 | CC(=O)Nc1cccc(C(=O)/C=C/c2ccc(N(C)C)cc2)c1 | 12.5
31 | CN1C2CCC1/C(=C/c1cccn1C)C(=O)/C2=C\c1cccn1C | 3.1
32 | COCCNC(=O)c1ccc2ccccc2n1 | 1.76
33 | Cc1cc(=O)oc2cc(OCC(=O)OCC(=O)NC3CC3)ccc12 | 3.8
34 | CN1CCN(CC(=O)Nc2sc3c(c2C#N)CCC(C(C)(C)C)C3)CC1 (stereo not given) | -3.27 (active)
35 | CCCn1c(SCC(=O)NC2CCCCC2)nnc1-c1ccncc1 | 3.06
36 | COc1cc(Cl)c(C)cc1NC(=O)CN(C)Cc1cccc(OC)c1OC | 3.4
37 | CC(=O)Oc1ccc(OC(C)=O)c(SCCCCCCl)c1 | -3.45 (active)
38 | O=C(O)CCCN=Cc1c(O)c2ccccc2oc1=O | 2.46
39 | CCc1nnc(NC(=O)CSc2ccc(-c3cccs3)nn2)s1 | 1.38
40 | CCCN1C(=O)c2ccccc2NC1c1ccc(C)cc1 (stereo not given) | 2.64

Row | Compound | z-score
41 | CCOc1ccc(OCCCCn2ccnc2)cc1 | 3.52
42 | Cc1noc(C)c1COc1cccc(C(=O)OC(C)C(=O)Nc2c(C)n(C)n(-c3ccccc3)c2=O)c1 (stereo not given) | 1.6
43 | CCOc1ccc(-n2c(O)c(/C=N/Nc3nnc(C)c(=O)[nH]3)c3ccccc3c2=O)cc1 | -5.62 (active)
44 | COc1ccc(NC(=S)N(CCCN2CCC(C)CC2)Cc2cccs2)cc1 | 1.67
45 | COC(=O)c1c(NC(=O)CC2Nc3cc(C)c(C)cc3NC2=O)sc(C)c1C (stereo not given) | 6.44
46 | CC1CC(=O)C2=C(C1)OC(N)=C(C#N)C2c1coc2ccccc2c1=O (stereo not given) | 3.02
47 | CCN(C(=S)Nc1cccnc1)c1cccc2ccccc12 | -3.01 (active)
48 | COc1ccc2c(c1)C(=O)OC2CC(=O)O (stereo not given) | 0.37
49 | CC(=O)c1c(COC(=O)c2ccncc2)nc2ccccc2[n+]1[O-] | 4.18
50 | COc1ccc(-c2[nH]ncc2CN(C)Cc2ccccn2)c(OC)c1 | -4.89 (active)
51 | O=C(Nc1nnc(-c2ccccc2)o1)Nc1ccccc1Cl | 3.77
52 | COc1ccc(NC(=S)N(CCCN2CCOCC2)C(C)c2cc3cccc(OC)c3o2)cc1 (stereo not given) | 2.54
53 | CCn1c(=NC(=O)c2ccc(S(=O)(=O)N(C)C)cc2)sc2cccc(OC)c21 | -5.14 (active)
54 | CC(=O)NC(c1ccc(Cl)cc1)c1c(O)ccc2ccc(O)cc12 (stereo not given) | 10.6
55 | CCC(CC)COC(=O)C(C#N)c1nc2ccccc2nc1N1CCN(CC)CC1 (stereo not given) | -3.84 (active)
56 | S=C(Nc1ccccc1Cl)N(CCCN1CCOCC1)Cc1ccco1 | -4.9 (active)
57 | O=C(CNC(=O)c1cccc(F)c1)N/N=C/c1cc(Br)ccc1OC(=O)/C=C/c1ccco1 | -8.62 (active)
58 | COc1ccccc1C(=O)NNC(=O)C(=O)NC(C)(C)C | 3.28
59 | C=CCc1ccccc1OCC(O)CN1CCN(CCN2C(=O)c3cccc4cccc(c34)C2=O)CC1 (stereo not given) | -5.75 (active)
60 | COC(=O)CSc1nc2ncc(Cl)cc2[nH]1 | -4.43 (active)
